# According to PubChem BioAssay (NCATS):
# Inconclusive results are not listed. Calls of active or inactive are those of the source. The call rests on the fitted dose curve; in most records, active means well fitted inhibition curve with a large enough effect in the repeat runs; inconclusive means weak or mixed curves; inactive means no such curve, though single readings can be large or run the other way.
# Target: Cytochrome P450 2C9 (Homo sapiens) (UniProt P11712)
# Experiment: Cytochrome P450 family 2 subfamily C member 9 (CYP2C9) small molecule antagonists: luciferase biochemical (cell-free) qHTS assay (AID 1645842); further: nearly all actives have a fitted effect of over 55% in size
# Details: P450-Glo CYP2C9 enzyme assay, luciferin luminescence; series mostly up to 57.4 µM
# Procedure: National Center for Advancing Translational Sciences [NCATS] Assay Overview: Cytochrome P450 (CYP) enzymes are membrane-bound hemeproteins that play a key role in metabolism of drugs and xenobiotics. Assaying the effect of chemicals on CYP isozymes is useful to minimize the adverse drug reactions and toxicities in drug development process. Chemical compounds were tested for their effect on CYP enzyme activities by using P450-Glo (TM) screening systems (Promega Corporation, Madison, WI). These systems provide a luminescent method containing proluciferin substrates and are converted to luciferin products by CYP isozymes. The luciferin products formed are detected with a luciferin detection reagent, and the amount of light produced is proportional to CYP activity. P450-Glo (TM) CYP2C9 screening system (Catalog. No. V9790) was used to detect the compounds that interfere in CYP2C9 activity.
# Assay Protocol Summary: Two ul of enzyme-substrate mix supplemented with 0.4% Bovine Serum Albumin was dispensed into medium binding white/solid 1536-well plates (Greiner Bio-One North America Inc., Monroe, NC) using a Flying Reagent Dispenser (FRD, Aurora Discovery, San Diego, CA). […] The assay plates were incubated at room temperature for 10 min. Then 2 ul of NADPH regeneration solution was added to each well of the assay plates using an FRD and incubated at 37C for 1 h. The reaction was stopped by adding 4 ul of detection reagent using an FRD and after 20 min incubation at room temperature, the luminescence signal was measured using a ViewLux plate reader (Perkin Elmer, Shelton, CT). Data were expressed as relative luminescence units.
# Potency means the concentration at half of the fitted maximal effect.
# Chain of Cytochrome P450 2C9 (Homo sapiens) (P11712 whole entry, looked up): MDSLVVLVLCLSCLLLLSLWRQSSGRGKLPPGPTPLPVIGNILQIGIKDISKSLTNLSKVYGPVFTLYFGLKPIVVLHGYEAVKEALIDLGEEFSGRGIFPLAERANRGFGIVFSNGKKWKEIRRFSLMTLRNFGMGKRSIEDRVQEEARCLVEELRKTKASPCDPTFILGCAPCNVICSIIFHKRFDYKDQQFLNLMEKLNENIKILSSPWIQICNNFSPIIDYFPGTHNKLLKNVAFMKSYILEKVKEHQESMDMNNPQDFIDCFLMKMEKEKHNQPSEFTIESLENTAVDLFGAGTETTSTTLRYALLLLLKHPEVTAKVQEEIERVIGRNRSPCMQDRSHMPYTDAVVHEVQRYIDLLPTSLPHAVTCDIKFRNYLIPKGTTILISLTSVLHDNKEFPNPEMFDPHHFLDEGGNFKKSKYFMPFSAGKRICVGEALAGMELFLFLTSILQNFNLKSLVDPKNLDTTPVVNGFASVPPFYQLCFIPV
row,Structure (SMILES),Potency
1,O=C(NCCN1CCC(n2c(=O)[nH]c3ccccc32)CC1)c1cc2cc(F)ccc2[nH]1,3.38 µM (active)
2,CC(C)(O)C(=O)N1CCN(c2ccc(C(F)(F)F)c(C3=C(c4c[nH]c5ccccc45)C(=O)NC3=O)c2)CC1,3.79 µM (active)
3,Cc1cc(N2CCOCC2)ccc1Nc1nc(NC2CCCCC2)c2[nH]cnc2n1,13.5 µM (active)
4,CC[C@H]1CN(c2nc(N)c(C(N)=O)nc2Cl)CCN1C1CCN(Cc2ccc(Cl)cc2)CC1,7.56 µM (active)
5,CNC(=O)COC(=O)N1CCC(CCc2ccc(Cl)cc2)CC1,21.3 µM (active)
6,COc1cc(NC(=O)c2cccc(-n3cc(NC(=O)Nc4cccc(C)c4)cn3)c2)cc(OC)c1OC,2.68 µM (active)
7,COc1ccc(S(=O)(=O)N2CCC[C@H]2C(=O)Nc2cc(C)cc(C)c2)cc1,0.674 µM (active)
8,O=C(NCC(=O)N1CCCC1)Nc1ccc2cnccc2c1,inactive
9,CNc1nc(NCc2ccc(NS(C)(=O)=O)cc2Cl)cc(-c2ccccn2)n1,2.68 µM (active)
10,CCS(=O)c1nc(-c2cccc(OCc3ccccc3)c2)cc(C(F)(F)F)n1 (stereo not given),10.7 µM (active)
11,COc1cc(C(=O)NC(=S)Nc2cccc(NC(=O)c3ccccc3)c2)cc(OC)c1OC,3.79 µM (active)
12,CN1CCN(C2=Nc3ccccc3Nc3ccc(Cl)cc32)CC1,13.5 µM (active)
13,CCCCCCOC(=O)/N=C(\N)c1ccc(NCc2nc3cc(C(=O)N(CCC(=O)OCC)c4ccccn4)ccc3n2C)cc1,inactive
14,CC(C)S(=O)(=O)c1ccc2nccc(Nc3ccc4scnc4c3)c2c1,6.74 µM (active)
15,Clc1ccc(Cn2c(Cc3ccccc3)nc3ccccc32)cc1,9.52 µM (active)
16,O=C1c2ccc(Nc3ccc(F)cc3F)cc2CCc2ccc(OCC(O)CO)cc21 (stereo not given),6.01 µM (active)
17,COc1c(C)cnc(Cn2cc(C#CCC(C)(C)O)c3c(Cl)nc(N)nc32)c1C,2.39 µM (active)
18,Cc1ccc(S(=O)(=O)NCc2ccc(C(=O)NCCN(Cc3ccccc3)C(C)C)cc2)cc1,9.52 µM (active)
19,O=C(O)c1cccc(-c2ccc(-c3cn(C(=O)N4CCCCC4Cc4ccccc4)nn3)cc2)c1 (stereo not given),8.49 µM (active)
20,COc1cc2c(cc1-c1c(C)noc1C)ncc1[nH]c(=O)n(C(C)c3ccccn3)c12 (stereo not given),5.35 µM (active)

row,Structure (SMILES),Potency
1,C=CCCN1CCC2(CC1)CN(C(=O)c1c(F)cccc1F)c1ccc(Cl)cc12,13.5 µM (active)
2,CCN1CCC[C@@H]1CNC(=O)c1ccc2c(c1)NC(=O)c1cccc(C)c1S2,inactive
3,CN[C@H]1CC[C@@H](c2ccc(Cl)c(Cl)c2)c2ccccc21,15.5 µM (active)
4,CN1CCC(NC(=O)c2cc(-c3c(O)cc(O)cc3Oc3ccc([N+](=O)[O-])cc3)on2)CC1,12 µM (active)
5,C[C@H](Oc1cc(-n2cnc3ccc(CN4CCN(C)CC4)cc32)sc1C(N)=O)c1ccccc1C(F)(F)F,6.74 µM (active)
6,Cc1cn2c(n1)Cc1ccc(Cl)cc1C(c1ccc(N)cc1)=N2,12 µM (active)
7,O=C(Nc1ccccc1C(=O)Nc1ccc(CCO)cc1)c1ccc([N+](=O)[O-])cc1,inactive
8,Cn1cc(-c2ccc3c(c2)CCN3C(=O)Cc2cccc(C(F)(F)F)c2)c2c(N)ncnc21,12 µM (active)
9,COc1ccc2cc(-c3cc(-c4cc(Cl)cc(Cl)c4)nn3C(C)c3ccc(C(=O)NCCC(=O)O)cc3)ccc2c1 (stereo not given),10.7 µM (active)
10,CC1(S(=O)(=O)O)CC(=O)c2ccccc2C1=O (stereo not given),16.9 µM (active)
11,CCOc1cn(-c2ccc(F)cc2C)nc1C(=O)Nc1ccc(Oc2ccnc3cc(OC)c(OC)cc23)c(F)c1,inactive
12,COC(=O)N1CCC(n2ncc3c(N4CCOCC4)nc(-c4ccc(NC(=O)NC5CC5)cc4)nc32)CC1,3.38 µM (active)
13,Cc1ccc(N2CCN(S(=O)(=O)N3CCCCC3)CC2)c(C)c1,0.849 µM (active)
14,Cc1cc(C)c(-n2cc(C)c3c(Cl)nc(C)nc32)c(C)c1,10.7 µM (active)
15,CC[C@H](C(=O)Nc1ccccc1N1CCCC1)c1ccccc1,7.56 µM (active)
16,Cc1nc(Nc2ccc(F)cc2)nc(N2CCc3ccccc3C2C)c1C (stereo not given),5.35 µM (active)
17,O=C(NCc1nc2ccccc2c(=O)n1-c1ccc(F)cc1)Nc1ccc(Cl)c(C(F)(F)F)c1,10.7 µM (active)
18,O=S(=O)(NCc1cccc2ccccc12)c1cc(Cl)c(Oc2cccc(N3CCNCC3)c2)s1,1.69 µM (active)
19,CC#CC(=O)Nc1ccc2ncnc(Nc3cccc(Br)c3)c2c1,inactive
20,CCOC(=O)c1cnc2ccc(-c3cncc(NS(=O)(=O)c4ccccc4)c3)cn12,0.134 µM (active)
